Compounds without any hit were thinned out: in the full panel of roughly 79,000, 15% have a hit. Rule as the data show it: active = growth inhibition above about 70%; inactive = the rest.
Tests used:
[1] = NCI Yeast Anticancer Drug Screen. Data for the rad52 strain (AID 147);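 also: 0% = growth of vehicle-treated control cultures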; conditions: S. cerevisiae rad52 mutant growth inhibition, hits give high values
In short: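 DNA repair-defective yeast; compound exposure; growth scored against vehicle controls.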

[2] = NCI Yeast Anticancer Drug Screen. Data for the wt1 strain (AID 149);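 also: 0% = growth of vehicle-treated wt1 cultures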; conditions: S. cerevisiae wt1 strain (SPY 50644) growth inhibition, hits give high values
In short: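 Each compound is tested on wt1 yeast and the loss of growth versus vehicle gives the inhibition value.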

[3] = NCI Yeast Anticancer Drug Screen. Data for the rad50EPP+ strain (AID 151);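 also: 0% = growth of vehicle-treated control cultures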; conditions: S. cerevisiae rad50 mutant strain, hits give high values
In short: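 rad50EPP+ yeast treated with test compounds. Readout: growth vs vehicle control.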

[4] = NCI Yeast Anticancer Drug Screen. Data for the mgt1 strain (AID 153); conditions: S. cerevisiae mgt1 mutant growth inhibition, hits give high values
In short: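 Growth inhibition relative to vehicle controls was scored for the mgt1 yeast strain after compound exposure.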

[5] = NCI Yeast Anticancer Drug Screen. Data for the rad50 strain (AID 155);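 also: 0% = growth of vehicle-only cultures of the same strain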; conditions: S. cerevisiae rad50 strain growth inhibition, hits give high values
In short: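 Vehicle-treated cultures provide the reference for the growth inhibition reported for compound-exposed, repair-deficient yeast.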

[6] = NCI Yeast Anticancer Drug Screen. Data for the mec2-1 strain (AID 157); conditions: S. cerevisiae mec2-1 strain, hits give high values
In short: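 Growth inhibition is read against vehicle-treated controls after compound exposure of the mec2-1 yeast strain, which is defective in DNA damage repair or cell cycle control.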

[7] = NCI Yeast Anticancer Drug Screen. Data for the rad14 strain (AID 159);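 also: 0% = growth of vehicle-treated control cultures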; conditions: S. cerevisiae rad14 strain growth inhibition, hits give high values
In short: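 Inhibition of growth is reported for a repair-deficient yeast mutant following compound treatment, calculated relative to cultures that received vehicle.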

[8] = NCI Yeast Anticancer Drug Screen. Data for the sgs1 mgt1 strain (AID 161);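 also: 0% = growth of cultures given vehicle only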; conditions: S. cerevisiae sgs1 mgt1 strain, hits give high values
In short: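 Yeast cells carrying a defined DNA-repair defect were exposed to test compounds. Growth inhibition was measured relative to vehicle-treated controls.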

[9] = NCI Yeast Anticancer Drug Screen. Data for the CLN2oe strain (AID 163);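 also: 0% = growth of vehicle-only control cultures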; conditions: S. cerevisiae CLN2oe strain, hits give high values
In short: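 Compound-treated yeast; growth vs vehicle ctrl = % inhibition. Genetically altered strain (cell-cycle control).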

[10] = NCI Yeast Anticancer Drug Screen. Data for the cln2 rad14 strain (AID 165);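 also: 0% = growth equal to vehicle treated cultures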; conditions: S. cerevisiae cln2 rad14 strain, hits give high values
In short: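 Growth inhibition, relative to vehicle-treated controls, is the read-out. The test organism is a yeast strain with defined genetic alterations, cln2 rad14.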

[11] = NCI Yeast Anticancer Drug Screen. Data for the bub3 strain (AID 167); conditions: S. cerevisiae bub3 mutant strain, hits give high values
In short: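 Mutant yeast screening strain plus compound; vehicle-treated cultures serve as the 0% inhibition reference.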

[12] = NCI Yeast Anticancer Drug Screen. Data for the wt2 strain (AID 169); conditions: S. cerevisiae wt2 strain growth inhibition, hits give high values
In short: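 Compound exposure of yeast; growth compared with vehicle controls; inhibition reported.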

[13] = NCI Yeast Anticancer Drug Screen. Data for the mlh1 strain (AID 171);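 also: 0% = growth of vehicle-treated control cultures of the same strain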; conditions: S. cerevisiae mlh1 strain growth inhibition, hits give high values
In short: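 Compounds are applied to a genetically altered yeast strain, and its growth is compared with that of vehicle-treated cultures to give percent inhibition.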

[14] = NCI Yeast Anticancer Drug Screen. Data for the sgs1 strain (AID 173);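 also: 0% = growth of vehicle-only control cultures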; conditions: S. cerevisiae sgs1 mutant, hits give high values
In short: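 Compounds applied to genetically altered yeast; growth compared with vehicle-treated cultures to give % inhibition.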

[15] = NCI Yeast Anticancer Drug Screen. Data for the mlh1 rad18 strain (AID 175); conditions: S. cerevisiae mlh1 rad18 strain growth inhibition, hits give high values
In short: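 Cells of a genetically altered yeast strain, deficient in DNA damage repair, were treated with compound. Their growth was then compared with that of vehicle-treated cultures to give inhibition.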

[16] = NCI Yeast Anticancer Drug Screen. Data for the rad18 strain (AID 177); conditions: S. cerevisiae rad18 mutant growth inhibition, hits give high values
In short: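 Compounds are applied to a repair-deficient yeast strain, and growth is compared with that of vehicle-treated cultures to give percent inhibition.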

[17] = at 5.0 µM (retest, dose inferred, filed as 0.5)
[18] = at 50.0 µM (retest, dose inferred, filed as 5.0)

Measured: growth inhibition

CCCCCCC1OCC(O)C(OCCCC)O1 (stereo not drawn)
inactive: [1]; at 1.2 µM -3% | [1]; at 3.7 µM -4% | [1]; at 11.0 µM -2% | [1]; at 33.0 µM -4% | [1]; at 100.0 µM -4% | [2]; at 1.2 µM -4% | [2]; at 3.7 µM -3% | [2]; at 11.0 µM -5% | [2]; at 33.0 µM -8% | [2]; at 100.0 µM -10% | [3]; at 1.2 µM -8% | [3]; at 3.7 µM -4% | [3]; at 11.0 µM 2% | [3]; at 33.0 µM 3% | [3]; at 100.0 µM 50% | [4]; at 1.2 µM -6% | [4]; at 3.7 µM -4% | [4]; at 11.0 µM -4% | [4]; at 33.0 µM -6% | [4]; at 100.0 µM -3% | [5]; at 1.2 µM -5% | [5]; at 3.7 µM -11% | [5]; [17] -15% | [5]; at 11.0 µM -4% | [5]; at 33.0 µM -3% | [5]; [18] 3% | [5]; at 50.0 µM -0.55% | [5]; at 100.0 µM 1% | [6]; at 1.2 µM -2% | [6]; at 3.7 µM -3% | [6]; [17] -11% | [6]; at 11.0 µM -2% | [6]; at 33.0 µM -5% | [6]; [18] -35% | [6]; at 50.0 µM -13.7% | [6]; at 100.0 µM -4% | [7]; at 1.2 µM -5% | [7]; at 3.7 µM -4% | [7]; at 11.0 µM -4% | [7]; at 33.0 µM -3% | [7]; at 100.0 µM 0% | [8]; [17] -4% | [8]; [18] 16% | [8]; at 50.0 µM 11.2% | [9]; at 1.2 µM -5% | [9]; at 3.7 µM -3% | [9]; at 11.0 µM -12% | [9]; at 33.0 µM -8% | [9]; at 100.0 µM -7% | [10]; [17] -10% | [10]; [18] 60% | [10]; at 50.0 µM 0.05% | [11]; at 1.2 µM -5% | [11]; at 3.7 µM -6% | [11]; [17] -6% | [11]; at 11.0 µM -8% | [11]; at 33.0 µM -10% | [11]; [18] 15% | [11]; at 50.0 µM -8.05% | [11]; at 100.0 µM -12% | [12]; at 1.2 µM -4% | [12]; at 3.7 µM -5% | [12]; at 11.0 µM -6% | [12]; at 33.0 µM -7% | [12]; at 100.0 µM -7% | [13]; at 1.2 µM 0% | [13]; at 3.7 µM -1% | [13]; at 11.0 µM 0% | [13]; at 33.0 µM 1% | [13]; at 100.0 µM 6% | [14]; at 1.2 µM -4% | [14]; at 3.7 µM -1% | [14]; at 11.0 µM 0% | [14]; at 33.0 µM 0% | [14]; at 100.0 µM 4% | [15]; [17] 2% | [15]; [18] -4% | [15]; at 50.0 µM -15.8% | [16]; at 1.2 µM -3% | [16]; at 3.7 µM 1% | [16]; at 11.0 µM -1% | [16]; at 33.0 µM -2% | [16]; at 100.0 µM 1%

Source: PubChem BioAssay (NCI)
